Compounds without any hit were thinned out: in the full panel of roughly 83,000, 20% have a hit.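 Interpretation: 100, growth as untreated; towards 0, rising growth inhibition; 0, no net growth; 0 to -100, cell death. Compounds scoring below 10 were considered active.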 A number with no mark means an inactive call. Calls of active or inactive are those of the source.
Assays:
Experiment in all cases: NCI-60 one-dose screen, 48 h (100 = growth as untreated, 0 = no growth, -100 = all killed)
Conditions in all cases: 10 µM unless noted
HCT-15 colon = system: HCT-15 colon
HT29 colon = system: HT29 colon
SNB-75 CNS = system: SNB-75 CNS
SNB-19 CNS = system: SNB-19 CNS
U251 CNS = system: U251 CNS
PC-3 prostate = system: PC-3 prostate
SK-MEL-5 melanoma = system: SK-MEL-5 melanoma
UACC-62 melanoma = system: UACC-62 melanoma
SK-MEL-28 melanoma = system: SK-MEL-28 melanoma
LOX IMVI melanoma = system: LOX IMVI melanoma

SMILES | growth (HCT-15 colon) | growth (HT29 colon) | growth (SNB-75 CNS) | growth (SNB-19 CNS) | growth (U251 CNS) | growth (PC-3 prostate) | growth (SK-MEL-5 melanoma) | growth (UACC-62 melanoma) | growth (SK-MEL-28 melanoma) | growth (LOX IMVI melanoma)
CCCCCCCC/C=C\CCCCCCCCOc1ccc(CC(=O)NCC[N+]2(C)CCCC2)cc1 | 84.8% | 18.4% | 43.4% | 38% | 15.1% | 9.45% (active) | 79.5% | 50.3% | 95.9% | 
Cc1cccc(C)c1NC(=O)Nc1ccccc1 | 25.5% | 27.3% | 108% | 90.8% | 77.4% | 70.7% | 101% | 71.6% | 108% | 69.8%
CN1C(=O)N(C)C2C1NN=c1s/c(=C\c3ccccc3F)c(=O)n12 (stereo not given) | 13.3% | 2.25% (active) | -4.89% (active) | 24.1% | 14.5% | 27.4% | 16.7% | 21% | 47.1% | 
O=C(Oc1ccccc1)c1cc(O)c(O)c(O)c1 | 39.8% | 85.7% | 79.5% | 65.2% | 54.8% | 70.4% | 58.4% | 31.3% | 89.9% | 59.3%
O=C1C=CC2(O)OC(c3ccccc3)CC(=O)C2=C1O (stereo not given) | 64.9% | 108% | 92% | 87.8% | 74.9% | 79.7% | 89.8% | 80.7% | 95.7% | 
O=C(Nc1ccc2[nH]ncc2c1)c1csc(Nc2ccccc2)n1 | 16.9% | 11.8% | 36% | 30.1% | 28.7% | 38.7% | 12.3% | 26.8% | 64.1% | 
COc1cc(NC(=O)c2cncnc2Nc2ccc3c(ccn3Cc3cccc(F)c3)c2)cc(OC)c1 | 33.7% | 20% | 8.48% (active) | 74.7% | 41.1% | 43.5% | 59.7% | 55% | 59.6% | 
C=CCn1c(SCC(=O)Nc2ccc(C(=O)/C=C/c3cc(OC)c(OC)c(OC)c3)cc2)nnc1-c1cc(-c2ccc(S(N)(=O)=O)cc2)nc2ccccc12 | 97.7% | 98.1% | 77.2% | 74.2% | 58.9% | 84.1% | 87.6% | 74.7% | 103% | 
CCCC[N+]1(C)CCN=C1Cc1ccccc1 (stereo not given) | 103% | 89.3% | 99.6% | 104% | 95.8% | 87.2% | 97.8% | 96.7% | 110% | 99.8%
O=C1Nc2ccccc2/C1=C/c1cccn1CCCCCCn1c2ccccc2c(=O)c2ccccc21 | 23% | 92.9% | 92.3% | 97.1% | 92.4% | 40.1% | 34.7% | 50.3% | 111% | 
COc1ccc(NC(=O)c2ccc(NC3=C(c4ccc(Cl)cc4)C(=O)NC3=O)cc2)cc1 | 75.1% | 66.7% | 85.7% | 91.8% | 82.3% | 64.3% | 80.8% | 81.6% | 101% | 
O=C(CSc1nnc(-c2cc(-c3ccc(Cl)cc3)nc3ccccc23)n1-c1ccccc1)Nc1ccc(Cl)cc1 | 97% | 104% | 94.2% | 94.5% | 98.7% | 80.3% | 101% | 87.1% | 103% | 95.8%
Nc1cc(-c2ccc(Cl)cc2)nn1-c1nc(-c2ccc(Br)cc2)cs1 | 98.3% | 92% | 89.4% | 91.4% | 95.2% | 91.5% | 100% | 91.1% | 95.3% | 
COC(=O)c1nc(-c2ccccc2)oc1S(=O)(=O)NCC(c1ccc(Cl)cc1)N1CCCCC1 (stereo not given) | 49.1% | 45.8% | 79% | 81.1% | 59.6% | 58.3% | 86% | 85.5% | 99.7% | 
CN(Cc1ccccc1)c1nc(Cl)c(C2CC(c3ccc(Cl)cc3)=NN2c2cc(Cl)cc(Cl)c2)s1 (stereo not given) | 98.8% | 92.9% | 90.4% | 108% | 109% | 92.5% | 107% | 98.1% | 112% | 97.8%
C#C[C@]1(O)CC[C@H]2[C@@H]3CC=C4c5sc(-c6cccc(C)c6)nc5CC[C@]4(C)[C@H]3CC[C@@]21C | 56.6% | 38.8% | 13.8% | 86.7% | 71.8% | 40.5% | 82.5% | 77.3% | 55.9% | 
CCn1c2ccccc2c2cc(C(O)c3cccc4ncccc34)ccc21 (stereo not given) | 11.6% | 8.32% (active) | 31.1% | 36.4% | 19.2% | 13.4% | -4.22% (active) | 16% | 61.5% | -8.41% (active)
Cn1cc(-c2ccc3occ(-c4cccc(-c5ccncc5)c4)c3n2)cn1 | 5.33% (active) | 7.76% (active) | -12.8% (active) | 29.4% | 25.4% | 19.6% | -46.4% (active) | -15.7% (active) | 30.6% | 
C=CCNc1ccc2c3c(cccc13)C(=O)N(CC=C)C2=O | 97.4% | 105% | 90.4% | 100% | 103% | 69.3% | 88.9% | 75.8% | 103% | 
CCOC(=O)c1cnc2sc(-c3ccc(OC)cc3)nc2c1Cl | 92.9% | 116% | 94.7% | 104% | 103% | 104% | 84.2% | 88.7% | 99% | 
CC1=NC(=S)NC(c2ccccc2)/C1=C1/CC(c2ccccc2O)NN1 (stereo not given) | 97.3% | 105% | 80.7% | 94.2% | 103% | 95% | 102% | 97.8% | 104% | 
O=S(=O)(c1ccc(NCSc2nc3ccccc3s2)cc1)c1ccc(NCSc2nc3ccccc3s2)cc1 | 106% | 87.8% | 81.6% | 95.9% | 90.6% | 64.9% | 97% | 83.5% | 110% | 
O=[N+]([O-])c1ccc(Oc2cccc3c(Oc4ccc([N+](=O)[O-])cc4[N+](=O)[O-])cccc23)c([N+](=O)[O-])c1 | 100% | 97% | 81.6% | 84.7% | 87% | 79.7% | 86.7% | 76.5% | 110% | 78.4%
Nc1nc(Nc2ccc([N+](=O)[O-])cc2O)nc(C(Cl)(Cl)Cl)n1 | 53.3% | 106% | 62.6% | 80.2% | 73.3% | 91.6% | 72.7% | 41.1% | 60% | 44.8%
Oc1c(Cl)cc(Cl)c2ccc(CN3CCNCC3)nc12 | 19.5% | 105% | 45.9% | 41.9% | 26.8% | 40.3% | 42.8% | 33.3% | 62.3% | 
Cc1c2cnccc2c(C)c2c1c1cc(C(=O)O)ccc1n2C | 1.03% (active) | 7.11% (active) | -7.4% (active) | 2.23% (active) | 0.0209% (active) | 10.4% | -84.7% (active) |  | -27.4% (active) | -27.1% (active)
COC1=C(OC)C(=O)C(CCCCCCCCCCO)=C(C)C1=O | 79.7% | 105% | 62.1% | 93% | 58.3% | 69.5% | 45% |  | 102% | 11.5%
CCCCC1=C(Br)C(=O)c2ncccc2C1=O | 100% | 104% | 91.9% | 97.9% | 95.5% | 90% | 90.3% | 93.4% | 115% | 

From PubChem BioAssay (NCI)
